LASV entry inh: qHTS for Inhibitors of binding or entry into cells for Lassa Virus. Potency, µM (highest dose often 37.9 µM), inactives show at the highest dose activity change, negative = inhibition, hits mostly inhibitors. 1.2% of 300,000 active. Lassa virus pseudotype entry inhibition, cell reporter. AID 540256, 2011; calls by dose curve; tested in HEK293 cells; also: nearly all actives have a fitted effect of over 50% in size
HCV inhibitor: qHTS Assay for Inhibitors of Hepatitis C Virus (HCV). Potency, µM (doses to about 41.8 µM), for inactives: top-dose activity change, negative = inhibition, usual class: inhibitors. Huh7.5.1 HCVcc-Cre infection, luciferase reporter, 44 h. 3.4% of 340,000 active. AID 651820, 2012; active = well fitted inhibition curve with a large enough effect; inconclusive = small, poorly fitted or top-dose-only effect, or another doubt; inactive = no such curve, though single readings can be large or run the other way
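Luciferase read-out (15 sec integration) after a 15 min room-temperature substrate step quantifies HCVcc-Cre infection. Cells, 1,000 per well, had compound added 4 h post-plating, then virus at ~0.5 moi, and were cultured 44 h.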
VACV Venus inh: qHTS for Stage-Specific Inhibitors of Vaccinia Orthopoxvirus: Venus Reporter Primary qHTS | Vaccinia virus Venus reporter expression, fluorescence | Potency, µM (series often up to 36.5 µM), for the others: at the highest dose activity change, negative = inhibition, actives largely listed as inhibitors | 0.46% of 330,000 active | AID 720580, 2013; calls by dose curve; tested in A549 cells; also: nearly all actives have a fitted effect of over 30% in size
MARV entry inh: qHTS for inhibitors of binding or entry into cells for Marburg Virus; Potency, µM (series often up to 37.8 µM), for the others: at the top dose activity change, negative = inhibition, most hits filed as inhibitors; 1.8% of 300,000 active; Marburg virus pseudotyped entry inhibition, cell reporter; AID 540276, 2011; calls by dose curve; tested in HEK293 cells
Vaccinia mCherry: qHTS for Stage-Specific Inhibitors of Vaccinia Orthopoxvirus: mCherry Reporter Primary qHTS; Vaccinia virus mCherry reporter infection, fluorescence; Potency, µM (titrated, usually from 36.5 µM), without a hit: top-dose activity change, negative = inhibition, usual class: inhibitors; 0.63% of 310,000 active; AID 720579, 2013; calls by dose curve; tested in A549 cells; also: nearly all actives have a fitted effect of over 35% in size
The depositor's hits bear a star; i = inactive; ? = inconclusive; · = not tested or not shown; [ ] = remark or other dose. Rows were chosen to be rich in hits. Some 4.6% of all compounds tested hit in one or more screens of this group. % is scaled to controls: 0 for no effect and ±100 for the full control effect; potency is read from the fitted curve at half-maximal effect.

SMILES | LASV entry inh | HCV inhibitor | VACV Venus inh | MARV entry inh | Vaccinia mCherry
Cc1cccc(NC(=O)C2CCN(c3nnc(-n4c(C)ccc4C)s3)CC2)c1C | -5%[46.1 µM] | · | -10% | -4%[46.1 µM] | -12%
Cc1ccc(C)c(NC(=S)Nc2cccnc2)c1 | -3% | 5% | -10% | ? | -5%
Cc1cc(C(=O)NNC(=O)c2c(-c3c(Cl)cccc3Cl)noc2C)no1 | 7% | 25% | -5% | 27% | -16%
COc1ccc(S(=O)(=O)N/N=C\c2ccc3c(c2)OCO3)c(OC)c1 | ? | 3.5µM* | -16% | ? | -2%
Cc1ccc(Nc2nc(NCCO)nc3c2cnn3C)cc1Cl | · | 13µM* | · | · | ·
COc1cc(/C=N/NC(=O)CCn2nnc3ccccc32)ccc1O | 3%[46.1 µM] | 9% | -3% | 0%[46.1 µM] | -11%
CCOc1ccc(C(=O)N/N=C/c2ccccc2[N+](=O)[O-])cc1 | ? | -25% | -18% | 12µM* | -14%
Cc1csc(NC(=O)c2ccc3ccccc3n2)n1 | ? | ? | -13% | ? | -9%
C[C@@H]1CN(Cc2ccc3c(c2)CN(Cc2cccn2-c2cccnc2)CCO3)C[C@H](C)O1 | · | · | -14% | · | -19%
O=[N+]([O-])c1ccc(O)c(/C=N/Nc2nc3ccccc3[nH]2)c1 | 3.5µM* | 11µM* | ? | 2.8µM* | 8.9µM*
Cn1nc(-c2ccncc2)nc2c(=O)n(C)c(=O)nc1-2 | · | · | 1µM* | · | 0.89µM*
O=C(C[n+]1cc(Br)cc(Br)c1)c1ccc(Cl)cc1 | 22%[46.1 µM] | 32µM* | -2% | -21%[46.1 µM] | i
O=C(CC1NCCc2ccccc21)Nc1ccccc1 (configuration not stated) | 11% | -1% | 1% | 1%[46.1 µM] | 3%
OCC[N+]1(CCc2ccccc2)CCOCC1 | · | · | -5% | · | i
COc1ccc(/C=N/Nc2cc(N(C)C)nc(N(C)C)n2)cc1 | ? | ? | -29% | 4.5µM* | -23%
CC12CCC(O)CC1CCC1C2CCC2(C)C(C3=CC(=O)OC3)CCC12O (configuration not stated) | 0.45µM* | 5µM* | 0.89µM* | 0.28µM* | ?
COc1cc(NC(=O)c2cccs2)c(OC)cc1NC(=O)c1cccs1 | -10% | -12% | -13% | ? | -15%
CCN(c1ccccc1)S(=O)(=O)c1ccc(OC)c(NC(=O)c2cccs2)c1 | ? | ? | -5% | -6%[46.1 µM] | -8%
Cc1cc2nc(C3CCCN(C(=O)NCc4ccccc4)C3)[nH]c2cc1C (configuration not stated) | -7% | -23% | -16% | 7% | -28%
CCN1C(=NCc2ccccc2)N[C@@H](CCc2ccccc2)[C@H](C(=O)OC)[C@H]1C | · | · | · | -18%[14.2 µM] | ·
CC1(C)O[C@H]2[C@@H](O1)[C@@H](C(=O)Nc1ccccc1C(F)(F)F)O[C@@H]1OC(C)(C)O[C@@H]12 | ? | · | -20% | -13%[46.1 µM] | ?
COc1ccccc1/C=C/c1onc(C)c1S(=O)(=O)N1CCC(C(=O)N2CCC(C)CC2)CC1 | 15%[46.1 µM] | · | -18% | · | -4%
COc1cccc(NC(=O)C(=O)NCC(c2cccnc2)N2CCN(c3ccccc3)CC2)c1 (configuration not stated) | 11µM* | · | -14% | · | -15%
CCC1CN(C(=O)NCc2cccc(OC)c2)c2cc(Cl)ccc2O1 (configuration not stated) | -16%[46.1 µM] | 5.6µM* | -3% | · | 4%
O=C(c1ccco1)N1CCN(Cc2cc(=O)c(OCc3cccc(F)c3)co2)CC1 | 12% | 14% | 8% | ? | 0%
SMILES | LASV entry inh | HCV inhibitor | VACV Venus inh | MARV entry inh | Vaccinia mCherry
CC(=O)N1CCc2cc(NC(=O)c3ccc(C)cc3)ccc21 | 16µM* | -29% | · | ? | ·
CCCCN(CC)C(=O)CSc1nc2n[nH]c(C)c2c(=N)n1-c1cccc(C)c1 | -21%[46.1 µM] | 11µM* | ? | · | ?
CCOC(=O)c1c(NC(=O)CSc2nnc(-c3cccc(C)c3)n2CC)sc(C(C)=O)c1C | -25% | 3.5µM* | ? | ? | ·
C[C@H](c1ccccc1)N1C[C@@H](COCc2ccccc2)Oc2cccc(Oc3ccc(F)cc3)c2S1(=O)=O | 3.5µM* | · | · | · | ·
COc1ccc(-c2nc(-c3ccccn3)no2)cc1 | ? | -22% | · | 0.29µM* | ·
CCOC(=O)C1(CCc2ccccc2)CCN(Cc2cccc3c2OCO3)CC1 | ? | 10µM* | -13% | 13µM* | -21%
Cc1ccc(C(=O)NC2CCCCC2)cc1-c1ccc(C(=O)NCC2CC2)cc1 | 1.4µM* | · | · | · | ·
O=C(C[n+]1cccc(Br)c1)c1cccc([N+](=O)[O-])c1 | · | · | 2% | · | -7%
Cc1ccc(S(=O)(=O)N2CCN(c3nc(C(C)C)c4c(c3C#N)CC(C)(C)OC4)CC2)cc1 | -11% | 7.1µM* | · | ? | ·
Cc1ccc(-c2nc(Nc3ccc(O)cc3)c3ccccc3n2)cc1 | ? | 7.1µM* | -26% | ? | ?
Cc1cccc(NC(=S)NCCC(c2ccccc2)c2ccccc2)c1 | -12% | ? | -4% | 5% | i
Cc1ccc(-c2cc(NC(=O)c3ccccc3Cl)on2)cc1 | 8%[46.1 µM] | · | -13% | 12%[46.1 µM] | -13%
COc1cc(-c2cc(OC)c3c(C)oc(C)c3c(=O)c2)ccc1OC(=O)c1ccccc1Cl | -2%[46.1 µM] | · | 8% | ? | -17%
O=C(CSc1nc2ccccc2n1Cc1ccccc1)N1CCN(c2ccc(F)cc2)CC1 | · | · | -23% | -2%[46.1 µM] | -20%
CC1(C)Cc2c(C#N)c(N3CCN(C(=O)c4ccco4)CC3)nc(-c3ccco3)c2CS1 | -9% | 8.9µM* | · | -11% | ·
CC(C)c1ccc(Nc2c(-c3ccccn3)nc3ccccn23)cc1 | ? | · | ? | ? | 11µM*
Cc1ccc([N+](=O)[O-])cc1N=Nc1c(C)[nH]n(C(N)=S)c1=O | · | 11% | · | · | ·
Cc1cccc(-c2noc(CNC(=O)c3ccccc3Br)n2)c1 | -15%[46.1 µM] | · | -4% | ? | -2%
O=C(Nc1ccc(S(=O)(=O)Nc2ccc(F)cc2)cc1)c1ccc(CN2CCOCC2)cc1 | ? | 1µM* | -35% | ? | -15%
Cc1ccc(CNC(=O)c2cc3cc(C)ccc3n2C)cc1 | ? | · | -5% | ? | -3%
c1ccc(-c2csc(=Nc3cccnc3)n2CC2CCCO2)cc1 (configuration not stated) | 1% | 2% | -9% | ? | -12%
O=C(N/N=C/c1ccsc1)c1cc(-c2ccncc2)nc2ccccc12 | ? | 3% | -28% | ? | ?
Nc1ccc(Br)c2c1C(=O)c1ccccc1C2=O | 1% | 10µM* | 47% | 40% | 26%
Cc1sc2cc3c(c(C(=O)c4ccccc4)[n+]2c1C)-c1cccc2cccc-3c12 | ? | 10µM* | -6% | 4.5µM* | -24%
O=C(Nc1ccccc1)Nc1ccc(Oc2cccnc2)nc1 | 3% | -30% | -26% | ? | -29%

Source: PubChem (National Center for Advancing Translational Sciences (NCATS))
